Outcome and AC50 data for 20 compounds are collected here from PubChem BioAssay (EPA / NIEHS).

Assay [1] is described as follows: ATG_TAL_CIS: Attagene CIS-FACTORIAL HepG2 Assay for human TAL Basal Promoter (AID 2282966).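 Also: background control endpoint measuring basal TAL promoter reporter mRNA not a specific factor.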 Conditions: HepG2 Attagene cis-factorial TAL promoter reporter; actives raise or lower the signal. In short, it runs like this: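 After 24 hours of chemical exposure, transfected HepG2 cells yielded RNA that was converted to 6-FAM-labelled, HpaI-digested reporter fragments for capillary electrophoresis. Values derive from bidirectional fitting against DMSO controls.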

The nature of assay [2]: ATG_TGFb_CIS: Attagene CIS-FACTORIAL HepG2 Assay for human Transforming Growth Factor (TGF) (AID 2282967). Particulars: HepG2 Attagene CIS TGFb reporter, mRNA transcription; actives raise or lower the signal. In short, it runs like this: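 Readout: fluorescently labeled reporter cDNA fragments resolved by capillary electrophoresis after RT-PCR. Transfected HepG2 cells dosed for 24 h; endogenous TF activity at TGFB1-linked cis element; gain or loss fitted relative to DMSO.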

Assay [3] in a line: ATG_VDRE_CIS: Attagene CIS-FACTORIAL HepG2 Assay for human Vitamin D Receptor Element (VDRE) (AID 2282968). Conditions: HepG2 VDRE cis-reporter transcription, actives raise or lower the signal. The gist of the method:
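Transient MRTU transfection of HepG2, 24 h compound exposure. Readout: reporter transcripts via RT-PCR and capillary electrophoresis, fluorescence. Bidirectional fit vs DMSO.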

Assay [4] deals with Nuclear receptor subfamily 1 group I member 3 (Homo sapiens) (UniProt Q14994). As to the kind of experiment: ATG_CAR_TRANS: Attagene TRANS-FACTORIAL HepG2 Assay for human Constitutive Androstane Receptor (CAR) (AID 2282969; active = hit-call score of the fitted dose curve at least 0.9, where 1 is the maximum;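 also: activators raise reporter mRNA above DMSO so AC50 marks induction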). Particulars: HepG2 Attagene TRANS-FACTORIAL CAR reporter. The gist of the method:
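Transiently transfected HepG2, multiplex TRANS reporters (CAR-Gal4 chimera driving GAL4-UAS reporter). 24 h dosing. Readout: reporter transcript by RT-PCR + capillary electrophoresis, fluorescence intensity; positive direction vs DMSO.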

Assay [5] has as its target X-box-binding protein 1 (Homo sapiens) (UniProt P17861). The experiment in a line: ATG_Xbp1_CIS: Attagene CIS-FACTORIAL HepG2 Assay for human X-box Binding Protein 1 (XBP1) (AID 2282972). Conditions: HepG2 XBP1 cis-element reporter, Attagene multiplex; actives raise or lower the signal. The gist of the method:
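Multiplexed cis-reporter readout in transfected HepG2 liver cells. Exposure lasted 24 hours. Activity in either direction was fitted against DMSO as negative control and baseline.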

Assay [6] is described as follows: ATG_M_19_TRANS: Attagene TRANS-FACTORIAL HepG2 Assay for M19 Transcription Factor (Internal Marker) (AID 2282974; active = hit-call score of the fitted dose curve at least 0.9, where 1 is the maximum). Conditions: HepG2 Attagene TRANS-FACTORIAL M19 internal marker reporter. The gist of the method:
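After transfection of HepG2 with GAL4-UAS-driven reporter constructs, cells are dosed for 24 h. Total RNA is reverse-transcribed, reporter sequences PCR-amplified and labelled, then HpaI-digested and sized by capillary electrophoresis.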

The target of assay [7] is Estrogen receptor (Homo sapiens) (UniProt P03372). As to the kind of experiment: ATG_ERa_TRANS: Attagene TRANS-FACTORIAL HepG2 Assay for human Estrogen Receptor alpha (ERa) (AID 2282970; active = hit-call score of the fitted dose curve at least 0.9, where 1 is the maximum). Particulars: HepG2 Attagene TRANS ERa GAL4 reporter, mRNA. In short, it runs like this: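 Liver-derived HepG2 cells expressing chimeric nuclear receptor-Gal4 proteins from transient transfection were exposed for 24 hours. Gain of reporter mRNA signal versus DMSO, read by capillary electrophoresis of FAM-labelled PCR products, was recorded.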

Assay [8] deals with Steroid hormone receptor ERR1 (Homo sapiens) (UniProt P11474). The experiment in a line: ATG_ERRa_TRANS: Attagene TRANS-FACTORIAL HepG2 Assay for human Estrogen-Related Receptor alpha (ERRa) (AID 2282971; active = hit-call score of the fitted dose curve at least 0.9, where 1 is the maximum). Particulars: HepG2 Attagene TRANS reporter, ERRa transactivation. In short, it runs like this: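 Reporter transcript induction was quantified by RT-PCR and capillary electrophoresis of FAM-labelled, HpaI-cut products after 24 h treatment of HepG2 cells carrying transiently transfected GAL4-UAS reporter units and an exogenous ERRa-Gal4 fusion; activity scored as increase over DMSO.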

Assay [9] deals with Androgen receptor (Homo sapiens) (UniProt P10275). As to the kind of experiment: ATG_AR_TRANS: Attagene TRANS-FACTORIAL HepG2 Assay for human Androgen Receptor (AR) (AID 2282973; active = hit-call score of the fitted dose curve at least 0.9, where 1 is the maximum). Particulars: HepG2 Attagene TRANS-FACTORIAL AR reporter transcription. In short, it runs like this:
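Steps: transfect HepG2 with multiple GAL4-UAS reporter transcription units (TRANS format, exogenous NR-Gal4 protein); dose 24 h; isolate RNA, reverse-transcribe, PCR-amplify, FAM-label, HpaI-digest; resolve by capillary electrophoresis. Positive direction vs DMSO.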

Assay [10] is described as follows: ATG_Hpa5_TRANS: Attagene TRANS-FACTORIAL HepG2 Assay for human GAL4-Hpa5 Hepatocyte Transcription Factor Basal Promoter (AID 2282975; active = hit-call score of the fitted dose curve at least 0.9, where 1 is the maximum;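 also: hits are increases in reporter mRNA over DMSO baseline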). Conditions: HepG2 Attagene GAL4-Hpa5 transcription reporter. In short, it runs like this: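 Gain-of-signal versus DMSO is fitted for reporter mRNA quantified by RT-PCR and capillary electrophoresis after 24 h exposure. This endpoint is an internal background marker in transiently transfected HepG2 cells carrying GAL4-UAS reporter units.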

Records with an inconclusive call do not appear. Where a structure was tested more than once in an assay, its records may differ in their call. Active and inactive are the calls of the source. The calls were made as follows, unless noted: active = hit-call score of the fitted dose curve at least 0.9, where 1 is the maximum; inactive = score below 0.9.

Sequence of Estrogen receptor (Homo sapiens) (P03372 whole entry, looked up, the tested form may be a part): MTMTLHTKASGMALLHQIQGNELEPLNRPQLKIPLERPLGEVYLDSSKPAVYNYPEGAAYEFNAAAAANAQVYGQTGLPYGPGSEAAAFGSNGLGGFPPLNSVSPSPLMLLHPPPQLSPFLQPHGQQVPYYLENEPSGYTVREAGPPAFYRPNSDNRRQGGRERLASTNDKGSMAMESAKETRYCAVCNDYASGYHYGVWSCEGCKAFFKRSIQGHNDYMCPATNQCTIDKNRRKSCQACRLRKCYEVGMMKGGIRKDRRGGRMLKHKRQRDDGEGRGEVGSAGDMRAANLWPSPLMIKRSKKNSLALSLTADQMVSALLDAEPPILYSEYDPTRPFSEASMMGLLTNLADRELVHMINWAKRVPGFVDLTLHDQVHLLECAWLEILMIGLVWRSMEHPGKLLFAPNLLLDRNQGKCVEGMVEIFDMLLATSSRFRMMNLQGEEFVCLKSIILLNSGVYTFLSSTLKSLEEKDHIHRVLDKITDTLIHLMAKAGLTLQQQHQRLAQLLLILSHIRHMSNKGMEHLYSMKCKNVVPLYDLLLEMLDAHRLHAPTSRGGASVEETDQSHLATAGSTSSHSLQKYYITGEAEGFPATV
Sequence of Nuclear receptor subfamily 1 group I member 3 (Homo sapiens) (Q14994 whole entry, looked up, the tested form may be a part): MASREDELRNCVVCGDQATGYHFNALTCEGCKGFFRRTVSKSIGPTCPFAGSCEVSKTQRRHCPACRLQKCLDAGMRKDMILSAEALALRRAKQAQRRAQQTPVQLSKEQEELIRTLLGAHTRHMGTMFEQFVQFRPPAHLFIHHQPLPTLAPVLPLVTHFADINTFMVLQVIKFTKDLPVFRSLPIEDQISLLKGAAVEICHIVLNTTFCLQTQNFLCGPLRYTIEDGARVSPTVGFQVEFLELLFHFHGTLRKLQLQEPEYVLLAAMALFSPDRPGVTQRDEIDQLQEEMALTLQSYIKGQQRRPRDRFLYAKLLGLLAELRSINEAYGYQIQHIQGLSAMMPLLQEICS
Sequence of Steroid hormone receptor ERR1 (Homo sapiens) (P11474 whole entry, looked up, the tested form may be a part): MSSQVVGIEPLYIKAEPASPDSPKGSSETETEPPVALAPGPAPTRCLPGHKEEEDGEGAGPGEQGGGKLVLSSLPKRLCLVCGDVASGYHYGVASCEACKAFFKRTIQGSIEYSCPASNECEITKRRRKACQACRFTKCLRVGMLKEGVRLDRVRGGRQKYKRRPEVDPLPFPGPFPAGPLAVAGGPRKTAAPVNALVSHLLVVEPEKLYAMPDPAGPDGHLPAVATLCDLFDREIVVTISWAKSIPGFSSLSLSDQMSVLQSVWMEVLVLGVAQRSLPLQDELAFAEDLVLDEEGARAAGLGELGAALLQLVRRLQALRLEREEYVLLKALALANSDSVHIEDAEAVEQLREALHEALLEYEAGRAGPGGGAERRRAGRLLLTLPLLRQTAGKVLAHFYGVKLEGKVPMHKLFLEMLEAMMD
Sequence of X-box-binding protein 1 (Homo sapiens) (P17861 whole entry, looked up): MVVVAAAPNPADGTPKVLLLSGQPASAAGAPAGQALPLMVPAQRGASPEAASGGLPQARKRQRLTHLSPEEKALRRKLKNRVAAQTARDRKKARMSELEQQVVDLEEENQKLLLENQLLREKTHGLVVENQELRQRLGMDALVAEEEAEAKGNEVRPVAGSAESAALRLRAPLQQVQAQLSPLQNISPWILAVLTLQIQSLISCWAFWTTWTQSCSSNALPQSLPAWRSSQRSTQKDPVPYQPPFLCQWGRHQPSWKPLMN
Sequence of Androgen receptor (Homo sapiens) (P10275 whole entry, looked up, the tested form may be a part): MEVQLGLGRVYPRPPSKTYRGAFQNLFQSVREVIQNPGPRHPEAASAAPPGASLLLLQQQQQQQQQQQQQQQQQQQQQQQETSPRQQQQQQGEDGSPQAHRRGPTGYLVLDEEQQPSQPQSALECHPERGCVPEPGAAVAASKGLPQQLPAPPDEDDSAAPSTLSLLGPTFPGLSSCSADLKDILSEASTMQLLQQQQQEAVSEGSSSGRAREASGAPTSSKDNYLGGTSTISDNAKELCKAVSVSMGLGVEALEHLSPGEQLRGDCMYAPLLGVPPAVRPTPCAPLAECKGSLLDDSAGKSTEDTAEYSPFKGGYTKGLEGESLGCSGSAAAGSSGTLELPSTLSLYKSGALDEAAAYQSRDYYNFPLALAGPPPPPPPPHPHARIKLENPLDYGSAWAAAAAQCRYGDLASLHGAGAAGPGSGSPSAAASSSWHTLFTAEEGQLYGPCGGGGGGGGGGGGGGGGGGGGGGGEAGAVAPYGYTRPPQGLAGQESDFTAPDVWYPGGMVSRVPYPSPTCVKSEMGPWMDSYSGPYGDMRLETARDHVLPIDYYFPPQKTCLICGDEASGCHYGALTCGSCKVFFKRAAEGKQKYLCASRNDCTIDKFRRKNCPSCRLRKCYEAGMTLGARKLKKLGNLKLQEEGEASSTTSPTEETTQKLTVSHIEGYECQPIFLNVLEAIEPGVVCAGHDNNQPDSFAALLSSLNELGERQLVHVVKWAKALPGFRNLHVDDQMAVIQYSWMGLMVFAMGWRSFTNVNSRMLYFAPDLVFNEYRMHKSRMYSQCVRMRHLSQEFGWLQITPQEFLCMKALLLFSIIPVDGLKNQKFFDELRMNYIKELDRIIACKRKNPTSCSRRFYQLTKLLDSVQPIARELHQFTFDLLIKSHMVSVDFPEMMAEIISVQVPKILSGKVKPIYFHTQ

By AC50 is commonly meant the concentration at which the activity in the assay is half-maximal. Consider `CCCSP(=O)(OCC)SCCC`, for which the compound was classed as inactive in assay [1], in assay [2], in assay [4], in [5] and in assay [6]. Further, the AC50 in [3] was 50 µM (active).
In the case of `COP(=O)(OC)SCn1c(=O)oc2cc(Cl)cnc21`, the compound was classed as inactive in assay [1], in assay [2], in assay [3], in assay [4], in assay [7] and in assay [8]. The call in assay [5], in assay [9] and in [6] was inactive.
Turning to `CNC(=O)ON=C(SC)C(=O)N(C)C`, the result in [1], in assay [2], in assay [4], in assay [7], in assay [8] and in assay [6] was inactive. Besides, in assay [5], the concentration at half-maximal activity (AC50) was 40.5 µM (active).
Consider `COP(=O)(OC)C(O)C(Cl)(Cl)Cl` (configuration not stated), for which the compound was called inactive in assay [1], in assay [2], in assay [4], in assay [8] and in [6]. Further, the AC50 in assay [5] is 39.7 µM (active).
Regarding `CC(Oc1cccc(Cl)c1)C(=O)O` (configuration not stated), the compound was classed as inactive in assay [1], in assay [2], in assay [3], in [5] and in assay [6].
Turning to `CN(C)NC(=O)CCC(=O)O`, the compound was classed as inactive in assay [1], in assay [2], in assay [3], in assay [8] and in assay [5].
For `C=C(C)[C@H]1Cc2c(ccc3c2O[C@@H]2COc4cc(OC)c(OC)cc4[C@@H]2C3=O)O1`, the call in [1], in assay [2], in [4] and in [8] was inactive. In assay [5], the AC50 was 0.0204 µM (active).
With `CCC(CC)Nc1c([N+](=O)[O-])cc(C)c(C)c1[N+](=O)[O-]`, the outcome in [1], in assay [2], in assay [4], in assay [8], in assay [5] and in [6] was inactive.
With `CSc1nc(NC(C)C)nc(NC(C)C)n1`, the outcome in assay [1], in [2], in assay [4], in assay [7], in [8] and in [5] was inactive. Also, the compound was classed as inactive in [6]. Also, the AC50 in assay [3] is 10.3 µM (active).
As for `O=[N+]([O-])c1cc(C(F)(F)F)c(Cl)c([N+](=O)[O-])c1Nc1ncc(C(F)(F)F)cc1Cl`, the outcome in [1], in [2], in assay [3], in assay [4], in [7] and in assay [5] was inactive. For the same compound, the call in assay [6] was inactive. The AC50 in [2] was 2.2 µM (active).
Regarding `CC1(C(=O)Nc2ccc(O)c(Cl)c2Cl)CCCCC1`, the outcome in assay [1], in assay [2], in assay [4] and in [5] was inactive.
Turning to `COP(=O)(NC(C)=O)SC` (configuration not stated), the result in [1], in [2], in assay [4] and in assay [5] was inactive.
For `C#CCC1=C(C)C(OC(=O)C2C(C=C(C)C)C2(C)C)CC1=O` (configuration not stated), the AC50 in assay [1] is 88.4 µM (active); in [5], 84.6 µM (active). The result in [2] and in [4] was inactive.
Turning to `CCCCN(CC)c1c([N+](=O)[O-])cc(C(F)(F)F)cc1[N+](=O)[O-]`, the call in assay [1], in [2], in assay [4], in assay [8] and in [5] was inactive.
Consider `CC(COc1ccc(Oc2ccccc2)cc1)Oc1ccccn1` (configuration not stated), for which the result in [1], in assay [2], in assay [4], in assay [8] and in [5] was inactive.
With `CC[C@H](C)[C@H]1O[C@]2(C=C[C@@H]1C)C[C@@H]1C[C@@H](C/C=C(\C)[C@@H](O[C@H]3C[C@H](OC)[C@@H](O[C@H]4C[C@H](OC)[C@@H](NC)[C@H](C)O4)[C@H](C)O3)[C@@H](C)/C=C/C=C3\CO[C@@H]4[C@H](O)C(C)=C[C@@H](C(=O)O1)[C@]34O)O2`, the result in [1], in assay [2], in assay [4], in [7], in [5] and in assay [6] was inactive.
Take `CCOP(=S)(Oc1cnc(C(C)(C)C)nc1)OC(C)C` (configuration not stated): the result in assay [1], in assay [4], in assay [8] and in assay [5] was inactive. In addition, the figures for the AC50 in assay [2] and in assay [3] were 86.9 µM (active) and 1.89 µM (active), respectively.
On to `CCc1cccc(CC)c1N(COC)C(=O)CCl`, for which the call in assay [7] was inactive.
In the case of `CCOP(=S)(OCC)Oc1cc(C)nc(C(C)C)n1`, the compound was called inactive in [10].
Still for that read-out and setting: then `CON=C(C(=O)OC)c1ccccc1CON=C(C)c1cccc(C(F)(F)F)c1`, with “inactive”.
